Results from the supplement of paper PMC10849652.
Targets with a hit are over-represented here; the source holds about 8,800 in all. About 0.5% of all pairs of compound and target were hits.

Key:
Test in all cases: log2 fold change, soluble protein after heating vs DMSO (PISA); higher = thermal stabilisation; K562 lysate, 10 uM; active = over 0.2 and 3.5 SD of the protein, either way, in both replicates (recomputed)
[1] = compound: C1=CC=C(C=C1)[C@H](COC2=CC3=C(C=C2)NC(=O)N3)NC(=O)C4=CC=CN(C4=O)CC5=CC(=C(C=C5)F)F
How it was run: (§1)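 Dounce homogenisation of K562 pellets in PBS pH 7.4 with 1 mM MgCl2 produced a crude extract, used at 1 mg/mL protein. Exposure to 10 μM compound lasted 30 min, and aliquots were then heated for 3 min across 48°C-58°C, pooled and brought to 0.5% NP-40 at 4°C. The supernatant after 21,000xg for 90 min was quantified by TMTpro 16plex LC-MS/MS with channel sums equalised. Duplicate values are given as log-two fold change in thermal stability relative to solvent controls.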

[2] = compound: CC1=C(SC2=C1C(=N[C@H](C3=NN=C(N32)C)CC(=O)N)C4=CC=C(C=C4)Cl)C
How it was run: as §1

[3] = compound: CC1=C2C(=CC=C1)N=C(N(C2=O)C3=CC=CC=C3C)CN4C=NC5=C(N=CN=C54)N
How it was run: as §1

[4] = compound: Cc1sc2c(c1C)C(c1ccc(Cl)cc1)=N[C@@H](CC(=O)OC(C)(C)C)c1nnc(C)n1-2
How it was run: as §1

[5] = compound: c1ccc([C@@H]2C[C@H]2NC2CCNCC2)cc1
How it was run: as §1

Measured: log2 fold change

SMC4 (UniProt Q9NTJ3)
inactive: [1] -0.033 | [2] 0.003 | [3] -0.011 | [4] -0.005 | [5] 0.055

STIM1 (UniProt Q13586)
inactive: [1] -0.048 | [2] -0.008 | [3] 0.049 | [4] 0.028 | [5] 0.048

SYNRG (UniProt Q9UMZ2)
inactive: [1] -0.033 | [2] 0.05 | [3] 0 | [4] 0.005 | [5] 0.032

STOML2 (UniProt Q9UJZ1)
inactive: [1] -0.008 | [2] 0.004 | [3] -0.027 | [4] -0.025 | [5] -0.008

SMIM12 (UniProt Q96EX1)
inactive: [1] -0.026 | [2] -0.006 | [3] 0.004 | [4] 0.105 | [5] 0.153

SH3BP5L (UniProt Q7L8J4)
inactive: [1] 0.015 | [2] 0.015 | [3] 0.047 | [4] 0.01 | [5] -0.024

SPIRE1 (UniProt Q08AE8)
inactive: [1] -0.008 | [2] 0.031 | [3] -0.006 | [4] -0.053 | [5] -0.212

STK36 (UniProt Q9NRP7)
inactive: [1] -0.014 | [2] 0.174 | [3] 0.163 | [4] -0.43 | [5] -0.42

SND1 (UniProt Q7KZF4)
Chain of UniProt Q7KZF4 (Q7KZF4 whole entry, looked up): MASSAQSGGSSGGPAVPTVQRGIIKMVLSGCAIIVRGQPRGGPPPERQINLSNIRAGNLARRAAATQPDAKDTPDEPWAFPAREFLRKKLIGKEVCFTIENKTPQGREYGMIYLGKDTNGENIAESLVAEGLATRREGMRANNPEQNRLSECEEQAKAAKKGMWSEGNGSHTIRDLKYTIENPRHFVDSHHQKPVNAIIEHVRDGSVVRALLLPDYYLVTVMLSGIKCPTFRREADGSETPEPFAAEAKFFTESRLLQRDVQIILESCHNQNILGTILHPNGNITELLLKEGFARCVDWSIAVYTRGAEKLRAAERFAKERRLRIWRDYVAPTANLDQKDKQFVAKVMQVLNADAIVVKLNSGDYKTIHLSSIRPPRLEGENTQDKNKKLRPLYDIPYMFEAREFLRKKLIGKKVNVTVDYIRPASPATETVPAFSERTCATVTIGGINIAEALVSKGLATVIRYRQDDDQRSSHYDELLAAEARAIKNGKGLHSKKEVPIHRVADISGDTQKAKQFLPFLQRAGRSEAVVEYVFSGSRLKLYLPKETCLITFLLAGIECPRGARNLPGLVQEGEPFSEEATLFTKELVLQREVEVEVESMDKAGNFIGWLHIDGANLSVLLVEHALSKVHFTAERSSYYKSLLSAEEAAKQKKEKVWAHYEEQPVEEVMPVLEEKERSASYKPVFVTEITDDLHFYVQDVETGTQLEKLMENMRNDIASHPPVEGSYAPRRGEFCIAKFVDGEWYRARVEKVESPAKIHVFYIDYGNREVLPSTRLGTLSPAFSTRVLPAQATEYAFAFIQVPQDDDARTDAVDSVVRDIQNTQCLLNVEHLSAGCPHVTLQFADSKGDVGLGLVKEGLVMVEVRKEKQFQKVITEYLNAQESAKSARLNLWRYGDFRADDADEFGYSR
inactive: [1] -0.008 | [2] 0.021 | [3] 0.022 | [4] 0.037 | [5] 0.041

SKA2 (UniProt Q8WVK7)
inactive: [1] -0.013 | [2] -0.038 | [3] 0.031 | [4] -0.004 | [5] 0.033

SPATA5L1 (UniProt Q9BVQ7)
inactive: [1] -0.019 | [2] 0.036 | [3] 0.006 | [4] -0.007 | [5] -0.039

SOX5 (UniProt P35711)
inactive: [1] -0.092 | [2] -0.052 | [3] 0.076 | [4] -0.005 | [5] 0

SPC25 (UniProt Q9HBM1)
inactive: [1] 0.055 | [2] 0.044 | [3] 0.029 | [4] 0.022 | [5] 0.039

SRGN (UniProt P10124)
inactive: [1] 0.101 | [2] 0.14 | [3] 0.063 | [4] -0.03 | [5] -0.196

SMG1 (UniProt Q96Q15)
inactive: [1] -0.05 | [2] -0.012 | [3] 0.018 | [4] 0.034 | [5] 0.046

SMC3 (UniProt Q9UQE7)
inactive: [1] -0.002 | [2] 0.011 | [3] -0.011 | [4] 0.037 | [5] 0.022

SMAD2 (UniProt Q15796)
Chain of UniProt Q15796 (Q15796 whole entry, looked up): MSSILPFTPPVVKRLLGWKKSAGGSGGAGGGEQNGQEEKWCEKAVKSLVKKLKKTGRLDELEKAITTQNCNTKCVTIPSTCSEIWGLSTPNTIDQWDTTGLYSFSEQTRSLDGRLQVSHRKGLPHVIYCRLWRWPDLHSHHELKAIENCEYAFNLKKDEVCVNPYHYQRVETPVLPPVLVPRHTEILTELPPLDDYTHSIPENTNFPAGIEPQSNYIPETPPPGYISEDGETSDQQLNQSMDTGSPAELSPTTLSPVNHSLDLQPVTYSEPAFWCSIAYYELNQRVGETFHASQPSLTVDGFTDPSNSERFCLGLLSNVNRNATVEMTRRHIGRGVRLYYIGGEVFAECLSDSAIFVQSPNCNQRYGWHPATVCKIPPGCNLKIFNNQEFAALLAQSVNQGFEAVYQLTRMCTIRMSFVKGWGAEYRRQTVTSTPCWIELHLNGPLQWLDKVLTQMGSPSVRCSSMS
inactive: [1] -0.006 | [2] 0.024 | [3] -0.104 | [4] 0.023 | [5] 0

SLC38A10 (UniProt Q9HBR0)
inactive: [1] 0.007 | [2] 0.007 | [3] 0.036 | [4] -0.053 | [5] -0.04

TANGO6 (UniProt Q9C0B7)
inactive: [1] 0.05 | [2] -0.021 | [3] -0.036 | [4] 0.043 | [5] -0.009

SMARCA4 (UniProt P51532)
inactive: [1] -0.034 | [2] 0.016 | [3] 0.003 | [4] 0.014 | [5] 0.055

SLC38A1 (UniProt Q9H2H9)
inactive: [1] 0.055 | [2] -0.116 | [3] 0.06 | [4] -0.116 | [5] -0.128

SMAP2 (UniProt Q8WU79)
inactive: [1] 0.02 | [2] -0.002 | [3] 0.029 | [4] 0.049 | [5] 0.02

SNX6, A0A0A0MRI2
inactive: [1] 0.014 | [2] 0.006 | [3] 0.016 | [4] 0.017 | [5] 0.115

SLC25A32 (UniProt Q9H2D1)
Chain of UniProt Q9H2D1 (Q9H2D1 whole entry, looked up): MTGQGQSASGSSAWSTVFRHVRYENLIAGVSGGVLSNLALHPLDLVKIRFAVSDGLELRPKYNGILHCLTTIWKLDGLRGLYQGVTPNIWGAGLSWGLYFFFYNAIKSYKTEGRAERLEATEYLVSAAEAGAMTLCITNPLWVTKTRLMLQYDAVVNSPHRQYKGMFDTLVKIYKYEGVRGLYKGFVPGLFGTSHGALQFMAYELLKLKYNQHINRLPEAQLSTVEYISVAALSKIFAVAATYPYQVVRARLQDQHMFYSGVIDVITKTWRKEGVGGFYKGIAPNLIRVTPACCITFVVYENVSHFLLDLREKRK
inactive: [1] 0.032 | [2] 0.014 | [3] 0.016 | [4] -0.053 | [5] -0.06

STK24 (UniProt B4DR80)
inactive: [1] -0.025 | [2] 0.003 | [3] -0.041 | [4] -0.019 | [5] -0.055

STARD3 isoform 3 (UniProt Q14849)
Chain of UniProt Q14849 (Q14849 whole entry, looked up): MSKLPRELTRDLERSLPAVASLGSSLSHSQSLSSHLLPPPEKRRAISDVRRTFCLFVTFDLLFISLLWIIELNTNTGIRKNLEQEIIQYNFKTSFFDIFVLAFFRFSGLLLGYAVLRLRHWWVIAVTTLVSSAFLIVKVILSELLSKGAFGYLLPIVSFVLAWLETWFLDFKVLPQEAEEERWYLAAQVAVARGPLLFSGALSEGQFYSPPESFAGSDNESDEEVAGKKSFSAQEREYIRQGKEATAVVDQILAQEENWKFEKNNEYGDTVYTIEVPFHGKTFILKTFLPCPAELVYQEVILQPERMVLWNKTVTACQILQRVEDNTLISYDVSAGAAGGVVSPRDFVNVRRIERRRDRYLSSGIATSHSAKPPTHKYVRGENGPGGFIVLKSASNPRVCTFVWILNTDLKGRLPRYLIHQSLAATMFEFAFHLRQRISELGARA
inactive: [1] -0.015 | [2] 0.007 | [3] 0 | [4] -0.004 | [5] 0

SHC1 isoform 6 (UniProt P29353)
inactive: [1] 0.019 | [2] 0.006 | [3] 0.056 | [4] 0.087 | [5] 0.25

SSBP3 (UniProt Q9BWW4)
inactive: [1] -0.113 | [2] -0.031 | [3] 0.062 | [4] -0.06 | [5] -0.005

SH3GL1 (UniProt Q99961)
inactive: [1] 0.007 | [2] 0.016 | [3] 0.007 | [4] 0.012 | [5] 0.003

SLC25A38 (UniProt Q96DW6)
inactive: [1] 0.099 | [2] 0 | [3] 0.013 | [4] -0.323 | [5] -0.047

SSU72 (UniProt Q9NP77)
inactive: [1] 0.014 | [2] 0.017 | [3] 0.078 | [4] 0.004 | [5] -0.17

SPA17 (UniProt Q15506)
inactive: [1] 0.057 | [2] -0.064 | [3] -0.006 | [4] -0.132 | [5] -0.364

SRM (UniProt P19623)
inactive: [1] -0.007 | [2] 0.029 | [3] 0.001 | [4] 0.009 | [5] 0.039

SLC27A2 (UniProt O14975)
Chain of UniProt O14975 (O14975 whole entry, looked up): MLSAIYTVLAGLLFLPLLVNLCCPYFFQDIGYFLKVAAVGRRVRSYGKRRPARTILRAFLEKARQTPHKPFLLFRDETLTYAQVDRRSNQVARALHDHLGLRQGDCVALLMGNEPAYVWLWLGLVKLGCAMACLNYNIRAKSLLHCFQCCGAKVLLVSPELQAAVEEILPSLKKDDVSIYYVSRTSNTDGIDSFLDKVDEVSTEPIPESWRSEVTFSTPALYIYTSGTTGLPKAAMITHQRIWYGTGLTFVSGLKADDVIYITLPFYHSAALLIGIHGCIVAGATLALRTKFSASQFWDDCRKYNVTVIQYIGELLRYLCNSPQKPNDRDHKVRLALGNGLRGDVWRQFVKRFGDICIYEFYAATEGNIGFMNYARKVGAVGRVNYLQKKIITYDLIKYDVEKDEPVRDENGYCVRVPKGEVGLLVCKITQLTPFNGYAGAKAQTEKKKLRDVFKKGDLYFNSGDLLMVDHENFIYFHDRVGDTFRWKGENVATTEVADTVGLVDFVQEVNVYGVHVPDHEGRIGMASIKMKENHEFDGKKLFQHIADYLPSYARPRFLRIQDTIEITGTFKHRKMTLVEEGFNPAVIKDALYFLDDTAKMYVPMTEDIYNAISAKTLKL
inactive: [1] 0.198 | [2] -0.064 | [3] -0.043 | [4] -0.063 | [5] -0.05

TADA3 (UniProt O75528)
Chain of UniProt O75528 (O75528 whole entry, looked up): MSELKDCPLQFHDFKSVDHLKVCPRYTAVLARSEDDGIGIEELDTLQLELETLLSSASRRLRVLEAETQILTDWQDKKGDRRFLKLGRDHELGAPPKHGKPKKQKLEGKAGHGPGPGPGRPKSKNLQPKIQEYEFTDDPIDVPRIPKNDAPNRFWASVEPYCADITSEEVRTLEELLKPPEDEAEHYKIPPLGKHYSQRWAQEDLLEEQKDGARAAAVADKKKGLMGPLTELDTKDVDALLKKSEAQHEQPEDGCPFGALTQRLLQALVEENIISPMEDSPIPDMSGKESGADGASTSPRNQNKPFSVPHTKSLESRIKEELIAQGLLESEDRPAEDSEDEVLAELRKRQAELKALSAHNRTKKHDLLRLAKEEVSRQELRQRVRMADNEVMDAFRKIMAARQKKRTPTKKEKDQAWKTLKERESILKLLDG
inactive: [1] 0.043 | [2] 0 | [3] 0.087 | [4] -0.015 | [5] -0.098

SKA3 (UniProt Q8IX90)
inactive: [1] -0.008 | [2] -0.002 | [3] -0.009 | [4] -0.016 | [5] -0.02

STK3 isoform 2 (UniProt Q13188)
inactive: [1] -0.031 | [2] -0.042 | [3] -0.108 | [4] 0.01 | [5] -0.073

SLC12A6 (UniProt Q9UHW9)
Chain of UniProt Q9UHW9 (Q9UHW9 whole entry, looked up): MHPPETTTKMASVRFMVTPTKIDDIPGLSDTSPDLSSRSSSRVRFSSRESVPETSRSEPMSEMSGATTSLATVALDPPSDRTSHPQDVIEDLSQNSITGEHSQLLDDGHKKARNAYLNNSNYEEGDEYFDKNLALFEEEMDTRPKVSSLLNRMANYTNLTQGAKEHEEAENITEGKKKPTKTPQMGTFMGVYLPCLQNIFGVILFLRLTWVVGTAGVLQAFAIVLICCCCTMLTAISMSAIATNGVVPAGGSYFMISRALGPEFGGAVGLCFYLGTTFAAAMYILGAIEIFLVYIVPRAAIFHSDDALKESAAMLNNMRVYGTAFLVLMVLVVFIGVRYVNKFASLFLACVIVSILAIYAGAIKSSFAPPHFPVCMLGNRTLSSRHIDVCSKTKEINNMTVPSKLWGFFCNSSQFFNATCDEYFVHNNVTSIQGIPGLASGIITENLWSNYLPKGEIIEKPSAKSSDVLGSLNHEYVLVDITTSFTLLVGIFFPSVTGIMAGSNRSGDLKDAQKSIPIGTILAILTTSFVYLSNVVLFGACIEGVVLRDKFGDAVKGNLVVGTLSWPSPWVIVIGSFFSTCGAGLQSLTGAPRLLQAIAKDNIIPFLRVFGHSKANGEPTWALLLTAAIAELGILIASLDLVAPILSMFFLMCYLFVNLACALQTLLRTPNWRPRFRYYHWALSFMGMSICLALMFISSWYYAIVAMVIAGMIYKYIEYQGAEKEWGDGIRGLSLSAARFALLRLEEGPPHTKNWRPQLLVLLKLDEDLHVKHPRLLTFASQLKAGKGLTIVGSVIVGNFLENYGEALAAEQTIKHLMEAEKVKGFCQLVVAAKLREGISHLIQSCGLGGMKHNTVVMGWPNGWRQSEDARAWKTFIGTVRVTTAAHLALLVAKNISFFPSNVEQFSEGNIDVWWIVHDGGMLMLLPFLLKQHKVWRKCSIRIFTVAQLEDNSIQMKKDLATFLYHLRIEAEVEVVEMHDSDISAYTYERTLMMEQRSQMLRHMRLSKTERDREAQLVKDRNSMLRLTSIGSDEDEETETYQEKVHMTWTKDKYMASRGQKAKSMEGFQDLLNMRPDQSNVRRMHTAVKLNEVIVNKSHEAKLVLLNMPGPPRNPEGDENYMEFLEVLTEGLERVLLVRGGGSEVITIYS
inactive: [1] 0.006 | [2] 0.017 | [3] 0.017 | [4] 0.036 | [5] 0.008

STUB1 (UniProt Q9UNE7)
inactive: [1] -0.04 | [2] 0.036 | [3] -0.006 | [4] 0.035 | [5] 0.02

SLC26A6 (UniProt Q9BXS9)
inactive: [1] -0.053 | [2] 0.067 | [3] 0.011 | [4] -0.556 | [5] -0.096

SRRT (UniProt Q9BXP5)
inactive: [1] -0.003 | [2] 0.02 | [3] -0.002 | [4] 0.021 | [5] 0.068

SFN (UniProt P31947)
inactive: [1] 0.039 | [2] -0.033 | [3] -0.023 | [4] 0.041 | [5] 0.046

TAF1B (UniProt Q53T94)
inactive: [1] -0.073 | [2] 0.071 | [3] 0.499 | [4] -0.13 | [5] -0.008

SMIM8 (UniProt Q96KF7)
inactive: [1] 0.061 | [2] 0.044 | [3] 0.004 | [4] 0.047 | [5] -0.157

SLC39A11 (UniProt Q8N1S5)
inactive: [1] 0.022 | [2] -0.041 | [3] 0.063 | [4] 0.186 | [5] 0.036

SPG11 (UniProt Q96JI7)
inactive: [1] -0.22 | [2] -0.253 | [3] 0.015 | [4] 0.067 | [5] 0.006

SURF2 (UniProt Q15527)
inactive: [1] -0.013 | [2] 0.054 | [3] -0.054 | [4] 0.056 | [5] -0.032

STK39 (UniProt Q9UEW8)
inactive: [1] 0.011 | [2] -0.056 | [3] 0.049 | [4] 0 | [5] 0.078

SRSF7 (UniProt Q16629)
inactive: [1] -0.005 | [2] 0.023 | [3] 0.04 | [4] 0.025 | [5] -0.045

SH3BP2 isoform 4 (UniProt P78314)
inactive: [1] -0.05 | [2] 0.211 | [3] -0.124 | [4] 0.035 | [5] -0.021

TANK (UniProt Q92844)
inactive: [1] 0.04 | [2] -0.088 | [3] -0.023 | [4] -0.079 | [5] -0.025

SHKBP1 (UniProt Q8TBC3)
Chain of UniProt Q8TBC3 (Q8TBC3 whole entry, looked up): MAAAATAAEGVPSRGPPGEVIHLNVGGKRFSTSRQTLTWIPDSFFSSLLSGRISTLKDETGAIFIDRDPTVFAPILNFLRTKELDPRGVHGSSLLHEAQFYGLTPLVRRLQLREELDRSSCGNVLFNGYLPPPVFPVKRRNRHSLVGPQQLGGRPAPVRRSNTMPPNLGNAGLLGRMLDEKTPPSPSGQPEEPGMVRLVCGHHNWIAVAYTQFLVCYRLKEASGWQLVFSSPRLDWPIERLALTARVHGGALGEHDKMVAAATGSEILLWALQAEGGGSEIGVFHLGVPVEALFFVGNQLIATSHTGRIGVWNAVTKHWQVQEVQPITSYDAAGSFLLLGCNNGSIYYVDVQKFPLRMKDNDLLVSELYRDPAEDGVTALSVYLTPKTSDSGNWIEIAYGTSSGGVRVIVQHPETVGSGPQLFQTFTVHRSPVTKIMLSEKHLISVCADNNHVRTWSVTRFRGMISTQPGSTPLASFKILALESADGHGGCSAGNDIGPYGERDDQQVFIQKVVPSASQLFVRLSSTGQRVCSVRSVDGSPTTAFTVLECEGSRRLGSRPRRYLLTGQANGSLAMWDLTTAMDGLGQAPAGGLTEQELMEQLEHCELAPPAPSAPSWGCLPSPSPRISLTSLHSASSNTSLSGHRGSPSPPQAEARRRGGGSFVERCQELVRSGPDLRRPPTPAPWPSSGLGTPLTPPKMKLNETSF
inactive: [1] 0.016 | [2] 0.02 | [3] 0.077 | [4] -0.027 | [5] 0.007

SPATA5 (UniProt Q8NB90)
inactive: [1] -0.024 | [2] -0.005 | [3] 0.026 | [4] 0.008 | [5] 0.02
